# Test results published in PubChem BioAssay AID651828 (ICCB-Longwood Screening Facility, Harvard Medical School, 2012).
# The campaign covered roughly 20,000 compounds. About 25 (0.1%) were called active. Rule as the data show it: active = % bound below about 75%; inactive = the rest. Shown is part of a subset that was picked to be rich in actives.
# Molecular target: Nucleoprotein (Rift valley fever virus (strain ZH-548 M12)) (UniProt P21700)
# Assay: inhibitors of RVFV nucleoprotein–RNA binding, primary screen, biochemical, fluorescence polarization (AID 651828)
# Settings: RVFV N-RNA binding, hits give low values, concentration not given here
# Chain of Nucleoprotein (Rift valley fever virus (strain ZH-548 M12)) (P21700 whole entry, looked up): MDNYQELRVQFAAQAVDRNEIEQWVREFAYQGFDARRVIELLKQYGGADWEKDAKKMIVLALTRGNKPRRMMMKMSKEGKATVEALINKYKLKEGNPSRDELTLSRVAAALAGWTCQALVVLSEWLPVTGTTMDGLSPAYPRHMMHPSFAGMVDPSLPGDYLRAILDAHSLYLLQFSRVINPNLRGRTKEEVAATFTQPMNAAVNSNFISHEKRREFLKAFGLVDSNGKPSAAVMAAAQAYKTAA
row,Compound,% bound
1,O=C(NCCSCc1ccco1)C1CCC1,98.2% (inactive)
2,CP(=O)(O)CN1CCN(CP(C)(=O)O)CC1,93% (inactive)
3,O=C(OCCN1C(=O)c2ccccc2C1=O)Oc1ccccc1,93.9% (inactive)
4,CCC1CCC(N(CC)CCN(C)C)CC1 (stereo not drawn),112% (inactive)
5,Cc1ccccc1C(=O)Nc1cccc(N(C)C)c1,99.1% (inactive)
6,CCOC(=O)N1CCN(C(=O)CN(c2ccccc2)S(=O)(=O)c2ccc(F)cc2)CC1,93.7% (inactive)
7,C=CCN(CC=C)C(=O)c1ccc(N2C(=O)CCC2=O)cc1,95.1% (inactive)
8,CSC(=S)Nc1ccc(C)cc1,92% (inactive)
9,CC1=Nc2c(ccc3cccnc23)C1(C)C,45.3% (active)
10,O=S(=O)(NNc1ncnc2sccc12)c1ccc(Cl)cc1,97.8% (inactive)
11,CC1(C)C/C(=N/O)c2ccoc2C1,97.9% (inactive)
12,O=C(CC(F)(F)F)Nc1ccccn1,94% (inactive)
13,CC1(C)C(=O)C2(C(=O)Nc3cccc(C(F)(F)F)c3)CCC1C2 (stereo not drawn),98.6% (inactive)
14,COC(=O)c1sc(-c2cccs2)cc1NS(=O)(=O)c1cn(C)cn1,98.3% (inactive)
15,CC(C)Nc1ncccn1,104% (inactive)
16,Cc1cccc(NC(=O)c2ccccc2-c2nc(-c3ccccc3)no2)c1,89.8% (inactive)
17,O=C1C=C(Nc2ccccc2)C(=O)N1Cc1ccccc1,102% (inactive)
18,COC(=O)COc1cccc(NC(=O)Cc2cccs2)c1,98.5% (inactive)
19,FC(F)(F)COc1ccc(-c2n[nH]c(=S)o2)cn1,92.8% (inactive)
20,CCOC(=O)N1CCN(C(=S)Nc2ccc(Oc3ccccc3)cc2)CC1,92.1% (inactive)
21,COc1ccc(-c2cc(-c3cccs3)n(-c3nc(C)cc(=O)[nH]3)n2)cc1,109% (inactive)
22,CC(C)CN1C(=O)C=CC1=O,86.4% (inactive)
23,CC1CCN(CC(=O)Nc2nccs2)CC1,91.9% (inactive)

row,Compound,% bound
1,O=c1[nH]c(O)c(C=Nc2ccccc2)c(=O)[nH]1,101% (inactive)
2,O=S(=O)(NCCN1CCOCC1)c1ccc(I)cc1,94.4% (inactive)
3,CC12CCC(O)CC1=CCC1C2CCC2(C)/C(=N/N)CCC12 (stereo not drawn),94% (inactive)
4,Cc1cc(Oc2cc(C#N)c(C#N)cc2N2CCOCC2)cc(C)c1Cl,95.2% (inactive)
5,CC(=O)Nn1nc2c(n1)C(=NNC(=O)c1ccccc1)c1nn(NC(C)=O)nc1C2=NNC(=O)c1ccccc1,98.5% (inactive)
6,O=C(Nc1ccc2c(c1)OCC1CCCN21)C1=Cc2ccccc2OC1 (stereo not drawn),96.2% (inactive)
7,Cc1ccc2occ(CN3CCSCC3)c(=O)c2c1,100% (inactive)
8,Nc1nc2nc(-c3ccccc3)cc(-c3ccccc3)n2n1,92% (inactive)
9,COC(=O)CSc1nnc2c3ccccc3n(CCc3ccccc3)c2n1,104% (inactive)
10,O=C(CCN1C(=O)c2ccccc2C1=O)Oc1c(-c2ccco2)oc2ccccc2c1=O,95% (inactive)
11,CNC(=O)O/N=C/c1nn(C)cc1Br,94.8% (inactive)
12,Cc1c(C(=O)NCCN2CCOCC2)sc2nc(-c3ccc(F)cc3)cn12,97% (inactive)
13,COC(=O)C12CCC(C)(C(=O)O1)C2(C)C (stereo not drawn),90.1% (inactive)
14,COc1cc(C2c3c(oc4ccccc4c3=O)C(=O)N2CCCOC(C)C)cc(Br)c1O (stereo not drawn),97.6% (inactive)
15,COc1ccc(C(=O)NCCc2cc3c(OC)ccc(OC)c3[nH]c2=O)cc1,97.1% (inactive)
16,Cc1cc(C)cc(C(=O)NC(=S)Nc2ccc3[nH]c(=O)[nH]c3c2)c1,98.5% (inactive)
17,COc1ccc(-c2nc3c(c(=O)c4ccccc4n3C)c(=O)n2Cc2ccco2)cc1,95.8% (inactive)
18,COc1cccc(CNc2ccc3c(c2)ncn3C)c1,107% (inactive)
19,COc1ccc(C(=O)c2cnc3ccccn23)cc1Cl,96.7% (inactive)
20,Cc1cc(=O)[nH]c(Nc2ccc(O)cc2)n1,96.9% (inactive)
21,OC1CCN(Cc2ccc[nH]2)CC1,95% (inactive)
22,COc1ccc(-c2cc(-c3nnc(N)o3)no2)cc1OC,92.5% (inactive)
23,Cc1[nH]nc2c1C1C(C2)C1(C)C (stereo not drawn),96.4% (inactive)

row,Compound,% bound
1,COc1ccc2oc(=O)c(S(=O)(=O)c3ccccc3)cc2c1,85% (inactive)
2,CC(Cn1cnc2ccccc21)C(=O)N/N=C/c1ccccc1 (stereo not drawn),98.5% (inactive)
3,O=C(CC(C(=O)O)n1cccn1)c1ccc(Br)cc1 (stereo not drawn),98.3% (inactive)
4,Cn1c(=O)n(Cc2ccco2)c(=N)c2c3c(sc21)CCCC3,106% (inactive)
5,CCN(CC)C(=O)N1CC(C)CC(C)C1 (stereo not drawn),95.2% (inactive)
6,CCCNC(=O)c1c(N)n(-c2ccccc2)c2nc3ccccc3nc12,95.9% (inactive)
7,O=S(=O)(c1ccccc1)N1CCn2cccc2C1c1ccccc1 (stereo not drawn),99.1% (inactive)
8,COc1ccc(N2CC(NC(=O)NCC3CCCO3)CC2=O)cc1OC (stereo not drawn),110% (inactive)
9,O=c1[nH]c(=S)[nH]c(O)c1C=NC12CC3CC(CC(C3)C1)C2,91.6% (inactive)
10,COc1ccc(N2CCN(C(C)=C3C(=O)c4ccccc4C3=O)CC2)cc1,96.4% (inactive)
11,NC(=O)c1cccc(NC(=O)C(F)(F)F)c1,108% (inactive)
12,CNC(=S)N/N=C/c1cccnc1,96.3% (inactive)
13,CC(C)(C)c1ccc(CSc2nc3c(c(=O)[nH]2)CCC3)cc1,91% (inactive)
14,O=C1CC2(CCCC2)C(=O)N1c1ccc(S(=O)(=O)NCc2ccco2)cc1Cl,94.5% (inactive)
15,O=C(C1CCCN(S(=O)(=O)c2ccccc2)C1)N1CCN(c2ccc(F)cc2)CC1 (stereo not drawn),102% (inactive)
16,O=C(OCCO)c1cc(Cl)c(C(=O)OCCO)cc1Cl,104% (inactive)
17,CC(C)=N/N=C1/NC(=O)C(CC(=O)Nc2cccc3ccccc23)S1 (stereo not drawn),96.1% (inactive)
18,CCN(CC)C(=O)/C=C/c1cccc2ccccc12,101% (inactive)
19,CSc1sc(C(=O)NC(=O)NCc2cccnc2)c(C)c1-c1ccon1,93.2% (inactive)
20,O=C(CCC(=O)c1ccccc1)c1ccccc1,93.9% (inactive)
21,CN(C)C(C#N)c1cn(C)c2ccccc12 (stereo not drawn),94.2% (inactive)
22,COC(=O)Nc1ccc(S(=O)(=O)Nc2cc(OC)nc(OC)n2)cc1,95.6% (inactive)
